Only some compounds are listed: those with a hit (about 11% of all), similar ones and a draw of the others.
NIH3T3 tox: cytotoxic compounds in NIH 3T3 cells; actives 4.3% (n = 94,000); Potency, µM (highest dose often 96.7 µM), most hits filed as inhibitors; NIH 3T3 viability, CellTiter-Glo ATP luminescence, 48-72 h; also: nearly all actives have a fitted effect of over 55% in size
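ATP-dependent luminescence (CellTiter-Glo) served as the viability signal for NIH 3T3 cells treated with compound for 48 or 72 hr at 37 °C.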
hNpr1 antagonist: human Npr1 receptor antagonism; HEK293 hNpr1 GloSensor cGMP, ANP-stimulated luminescence; Potency, µM (series often up to 46.3 µM), most hits filed as inhibitors; actives 1.6% (n = 76,000); AID 1347048; calls by dose curve; also: nearly all actives have a fitted effect of over 60% in size
Target sequence (P16066 whole entry, looked up): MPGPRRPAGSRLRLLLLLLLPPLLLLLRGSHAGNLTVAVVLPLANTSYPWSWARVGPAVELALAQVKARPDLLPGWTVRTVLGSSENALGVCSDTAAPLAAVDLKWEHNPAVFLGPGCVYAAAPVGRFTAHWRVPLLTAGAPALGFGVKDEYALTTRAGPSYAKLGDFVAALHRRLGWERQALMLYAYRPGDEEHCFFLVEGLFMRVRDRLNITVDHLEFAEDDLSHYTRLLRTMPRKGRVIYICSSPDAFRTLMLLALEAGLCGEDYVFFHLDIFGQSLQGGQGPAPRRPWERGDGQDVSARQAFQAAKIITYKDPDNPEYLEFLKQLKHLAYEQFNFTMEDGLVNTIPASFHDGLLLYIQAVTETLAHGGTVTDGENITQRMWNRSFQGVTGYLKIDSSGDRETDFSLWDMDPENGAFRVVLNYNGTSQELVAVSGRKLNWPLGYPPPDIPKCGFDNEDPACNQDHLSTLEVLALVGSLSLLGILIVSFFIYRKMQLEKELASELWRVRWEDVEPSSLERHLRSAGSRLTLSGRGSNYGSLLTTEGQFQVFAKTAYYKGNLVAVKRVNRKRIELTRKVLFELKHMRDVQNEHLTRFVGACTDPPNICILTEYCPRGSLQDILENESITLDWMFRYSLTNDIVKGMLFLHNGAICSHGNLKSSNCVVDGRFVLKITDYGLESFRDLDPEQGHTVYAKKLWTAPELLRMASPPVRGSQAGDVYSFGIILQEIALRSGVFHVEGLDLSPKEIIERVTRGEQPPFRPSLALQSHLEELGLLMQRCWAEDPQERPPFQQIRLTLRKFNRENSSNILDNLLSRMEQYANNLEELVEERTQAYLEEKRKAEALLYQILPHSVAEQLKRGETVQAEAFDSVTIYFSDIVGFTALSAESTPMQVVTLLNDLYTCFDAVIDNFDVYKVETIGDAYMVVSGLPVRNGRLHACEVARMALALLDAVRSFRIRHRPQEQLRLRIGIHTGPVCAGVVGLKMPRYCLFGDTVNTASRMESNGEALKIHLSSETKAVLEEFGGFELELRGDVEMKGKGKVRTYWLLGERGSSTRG
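HEK293 cells stably expressing human Npr1 and cGMP GloSensor pGS-40F, loaded 2 h with 2% GloSensor reagent, given compound 30 min at room temperature. Luminescence read before and 20 min after 0.1 nM hNppA.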
FLuc inh-1: Photinus pyralis luciferase inhibition; purified P. pyralis luciferase, luminescence, biochemical; Potency, µM (top dose mostly 115 µM), usual class: inhibitors; actives 2.5% (n = 76,000); AID 1347043; also: nearly all actives have a fitted effect of over 65% in size
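Luminescence read by CCD imaging after purified firefly luciferase (10nM final) was added to substrate buffer holding 10uM D-luciferin and 10uM ATP, pH 7.5, pre-dosed with compound.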
HEK cytotox: cytotoxic compounds in HEK 293 cells; HEK 293 viability, ATP luminescence (CellTiter-Glo), 48-72 h; Potency, µM (top dose mostly 115 µM), most hits filed as inhibitors; actives 6.6% (n = 94,000); AID 1345083; also: nearly all actives have a fitted effect of over 60% in size
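Read-out: CellTiter-Glo ATP luminescence. Cells: HEK 293, 250 cells/well. Exposure: 48 or 72 hr, 37 degree Celsius.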
FLuc SDR -ATP: binders stabilizing firefly luciferase, without ATP. shares compounds with FLuc inh-1. Purified FLuc-C-HiBiT, Nano-Glo HiBiT luminescence, no ATP. Potency, µM (series often up to 32.7 µM), hits mostly activators. actives 7.8% (n = 1,300); also: nearly all actives have a fitted effect of over 55% in size
FLuc SDR ATP: firefly luciferase binding stabilization, ATP added | actives 8.7% (n = 1,300) | purified FLuc-C-HiBiT + ATP, HiBiT complementation luminescence | shares compounds with FLuc inh-1 | Potency, µM (highest dose often 32.7 µM), most hits filed as activators;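 also: signal reports ligand binding via conformational change of the enzyme rather than luciferase catalysis; nearly all actives have a fitted effect of over 55% in size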
FLuc inh-2: inhibitors of firefly luciferase enzymatic activity; AID 1963320; shares compounds with FLuc inh-1; Potency, µM (series often up to 32.7 µM), most hits filed as inhibitors; purified FLuc-C-HiBiT enzyme, luciferin luminescence; actives 42% (n = 1,300); also: nearly all actives have a fitted effect of over 70% in size
Numbers stand for hits; . = inactive; ? = inconclusive; / = no result shown. Unless noted, calls follow the shape of the dose curve; as a rule, active = well fitted curve in the direction sought with a large enough effect; inconclusive = small, poorly fitted or top-dose-only effect, or another doubt; inactive = no such curve, though single readings can be large; an effect the other way counts as inactive or inconclusive.

SMILES	NIH3T3 tox	hNpr1 antagonist	FLuc inh-1	HEK cytotox	FLuc SDR -ATP	FLuc SDR ATP	FLuc inh-2
O=C1NCCCCCCN(C(=O)Nc2ccc3c(c2)OCCO3)[C@H]2CCC[C@@H]12	.	?	1.1µM	.	?	?	3.5µM
Cc1ccc(C2Cn3nnc(C(=O)N4CCN(C(=O)c5ccccc5F)CC4)c3CO2)cc1 (stereo not given)	.	?	.	?	/	/	/
COc1ccc(CCNC(=O)C2CN(C3CCCCC3)C(=O)N2)cc1 (stereo not given)	.	/	/	.	/	/	/
O=C1c2cnc(-c3ccccc3OCc3ccccc3)nc2OCCN1CC1CC1	.	.	?	?	/	/	/
O=C(c1ccncc1)N1CCC(Oc2ccc(-c3noc(-c4ccccc4)n3)cc2)C1 (stereo not given)	?	14µM	14µM	?	.	.	?
COc1ccccc1-c1ccc2c(C(=O)N3CCN(Cc4ccccc4)CC3)nn(C)c2n1	.	/	/	.	/	/	/
Cc1ccc2c(ccn2CCNC(=O)Cn2nc3c(cc2=O)CCCCC3)c1	.	.	.	.	/	/	/
O=C(O)[C@@H]1CN(Cc2ccccc2)C[C@@H]1C(=O)N1CCc2ccccc21	.	.	.	.	.	.	.
COc1ccc(NC(=O)Nc2cccc(-c3ccc(N4CCOCC4)nn3)c2)cc1F	.	10µM	0.4µM	?	?	?	0.88µM
COc1ccc(CC(=O)Nc2ccc(-c3nc4ccccc4s3)c(C)c2)cc1OC	/	/	/	/	.	.	.
COc1ccc(Cl)cc1S(=O)(=O)N1CCC(c2c[nH]c3c(C)cccc23)CC1	?	.	.	?	/	/	/
COc1ccc(-c2nc(CN3CC[C@H]4CC[C@@H](C3)N4)c(C)o2)c(OC)c1C	?	.	.	?	/	/	/
O=C1Nc2ccc(-c3ccc4c(c3)OCO4)cc2C(=O)N2CCN(C(=O)NC3CCCCC3)C[C@H]12	?	.	.	?	/	/	/
Cc1c(CN2CCOc3c(O)cc(-c4nc5ccccc5s4)cc3C2)cnn1C	/	/	/	/	.	.	.
COc1ccc(CN2C[C@H]3CN(Cc4ccc(C(F)(F)F)cc4)CCN3C2=O)cc1	?	?	.	?	/	/	/
Cc1cccc(NC(=O)CN2C(=O)NC(c3ccccc3Cl)C3=C2COC3=O)c1C (stereo not given)	.	.	.	?	/	/	/
CSc1ccc(-c2ccc3c(c2)C(=O)N2CC[C@H](NC(=O)c4cccs4)[C@H]2C(=O)N3)cc1	.	.	6.31µM	.	.	.	?
COc1ccc(N2CCN(C(=O)C3(CCO)CC34CCOCC4)CC2)cc1 (stereo not given)	.	/	/	.	/	/	/
C[C@@H]1C(=O)O[C@H]2[C@H]1CC[C@@]1(C)Cc3sc(NCCc4ccccn4)nc3[C@@H](C)[C@H]21	?	?	4.5µM	35µM	?	.	16µM
COc1ccc(-c2onc(C)c2C(=O)NCCc2ccc(F)cc2)cc1	.	.	.	?	/	/	/
COc1ccc(Br)cc1C(=O)Nc1nc2ccc(F)cc2s1	/	/	/	/	.	.	.
O=C(Cc1ccc(F)cc1)NCCNC(=O)c1cccc(-c2ccsc2)c1	.	/	/	?	/	/	/
O=C1NCCCCCCN(C(=O)NC2CCCCC2)[C@H]2C[C@H](C(=O)N3CCc4ccccc4C3)C[C@@H]12	.	.	.	.	/	/	/

Screening results (PubChem)
